The list is not random: actives were taken first. Their share in the collection is about 3%.
TexasRed fluor – Texas Red fluorescence interference in TRb-SRC2 counter-screen; actives 0.29% (n = 280,000); Potency, µM (highest dose often 106 µM), for inactives: top-dose fluorescence change, negative = quenching; TRb/SRC2 Texas Red total fluorescence interference; active = well fitted curve in either direction with a large enough effect; inconclusive = small, poorly fitted or top-dose-only effect
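Human TRb ligand-binding domain at 0.6 uM with 20 nM Texas Red SRC2 peptide in Tris buffer containing 1 uM T3 and 5% DMSO, incubated with compound 5 h at ambient temperature. Total fluorescence (555/632 nm) calculated as parallel + 2 × perpendicular.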
Tau fluor cs – counter-screen for tau fibril formation inhibitors; Potency, µM (top dose mostly 57.7 µM), without a hit: top-dose activity change, negative = decrease; actives 0.93% (n = 280,000); AID 1463; tau K18 P301L Alexa594 fluorescence, heparin fibrillization; also: nearly all actives have a fitted effect of over 55% in size
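Human tau K18 P301L (15 uM unlabeled, 0.24 uM Alexa 594-labeled) in 100 mM sodium acetate pH 7 with 20 uM heparin, 6 hr at 37 C. ThT 30 uM added, 1 hr ambient; Alexa 594 FP and total fluorescence read at 555/632 nm.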
Tau fibril FP – inhibitors of human tau fibril formation; P10636; K18 P301L tau heparin fibrillization, Alexa594 FP, 6 h; Potency, µM (doses to about 57.7 µM), for the others: top-dose activity, negative = inhibition, most hits filed as inhibitors; actives 0.39% (n = 280,000); AID 1468; also: nearly all actives have a fitted effect of over 55% in size
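Compound effects on tau fibrillization are measured by Alexa 594 fluorescence polarization (ex 555, em 632 nm). K18 P301L tau is used at 15 uM with 0.24 uM labeled tracer, and 20 uM heparin induces aggregation over 6 hr at 37 C.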
TRb SRC2 PPI – inhibitors of human thyroid hormone receptor beta-SRC2 interaction; P10828; Potency, µM (top dose mostly 106 µM), inactives show at the highest dose activity change, negative = inhibition, most hits filed as inhibitors; TRbeta-SRC2 peptide binding, fluorescence polarization; receptor liganded with 1 µM T3; AID 1469; actives 0.065% (n = 280,000);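 also: plate controls were bound peptide for no effect and peptide without receptor for full effect; nearly all actives have a fitted effect of over 50% in size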
Target sequence (P10828 whole entry, looked up): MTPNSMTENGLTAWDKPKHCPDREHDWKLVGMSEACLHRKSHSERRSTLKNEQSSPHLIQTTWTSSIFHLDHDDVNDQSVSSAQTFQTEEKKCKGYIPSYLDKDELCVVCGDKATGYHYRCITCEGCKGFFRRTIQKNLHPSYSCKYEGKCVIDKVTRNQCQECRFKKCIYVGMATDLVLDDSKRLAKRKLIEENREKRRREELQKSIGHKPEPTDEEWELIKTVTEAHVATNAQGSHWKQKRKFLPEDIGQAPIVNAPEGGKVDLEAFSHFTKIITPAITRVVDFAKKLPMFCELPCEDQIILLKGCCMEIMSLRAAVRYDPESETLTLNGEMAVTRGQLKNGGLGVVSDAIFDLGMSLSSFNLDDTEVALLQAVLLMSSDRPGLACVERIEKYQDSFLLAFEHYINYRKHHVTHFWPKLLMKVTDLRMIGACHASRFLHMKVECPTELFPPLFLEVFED
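Human TRb ligand-binding domain (0.6 uM) is mixed with 20 nM Texas Red SRC2 peptide and 1 uM T3; after compound addition and 5 hr at ambient temperature, polarization is measured and normalized to unbound and bound controls.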
Tau fibril ThT – tau fibrillization inhibition (ThT binding); P10636; recombinant tau K18 P301L (four-repeat tau fragment), heparin-induced fibrillization, ThT fluorescence; Potency, µM (titrated, usually from 57.4 µM), for inactives: at the top dose activity, negative = inhibition, hits mostly inhibitors; actives 2.1% (n = 270,000); AID 1460; also: nearly all actives have a fitted effect of over 55% in size
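Heparin-induced (20 uM) aggregation of recombinant human K18 P301L tau, 15 uM unlabeled with 0.24 uM labeled, pH 7 acetate buffer, 6 hr at 37 C with compound. Fibrils quantified by 30 uM ThT fluorescence after 1 hr ambient incubation.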
* marks the source's active call; other numbers are inactive results; ? = inconclusive; / = no result given; [ ] = another dose, or the depositor's remark. Unless noted, calls follow the shape of the dose curve; as a rule, active = well fitted curve in the direction sought with a large enough effect; inconclusive = small, poorly fitted or top-dose-only effect, or another doubt; inactive = no such curve, though single readings can be large; an effect the other way counts as inactive or inconclusive. Unless noted, % is scaled to controls: 0 for no effect and ±100 for the full control effect; potency is read from the fitted curve at half-maximal effect.

SMILES | TexasRed fluor | Tau fluor cs | Tau fibril FP | TRb SRC2 PPI | Tau fibril ThT
Nc1nonc1-c1nc2ccccc2n1CC(=O)N/N=C/c1ccc(-c2ccccc2C(=O)O)o1 | -2.1% | 6.7% | -1.4% | -3.8% | 9.9%
CCOC(=O)c1ccn(-c2nc(-c3cccc(OC)c3)cc(C(F)(F)F)n2)n1 | 0.0022µM*[quencher] | -28.3% | 13.9% | -10.1% | ?
CCOC(=O)C1=C(CC)OC(N)=C(C#N)C1c1ccc(OC)cc1OC (stereo unspecified) | 0.6% | -9.0% | 7.9% | 4.5% | -5.6%
CC(C)c1cc[n+](-c2nc([O-])sc2C=O)cc1 | -1.2% | -25.5% | -24.6% | -2.4% | 35.5µM*
COc1ccccc1NS(=O)(=O)c1cccc(NC(=O)c2[nH]c(C)c(C(C)=O)c2C)c1 | 0.1% | ? | ? | 7.2% | 9.0%
Cc1ccc(NC(=O)Cc2c[nH]c3ccccc23)cc1S(=O)(=O)N1CCCCCC1 | 1.2% | 14.1µM*[quencher] | 8.5% | -4.4% | -7.6%
Cc1[nH]nc(Nc2ccc(C(C)C)cc2)c1[N+](=O)[O-] | -3.3% | ? | -0.9% | -0.6% | 12.6µM*
O=C(CN1C(=O)C2CCCCN2c2ccc(C(=O)N3CCCC3)cc21)NCc1cccc(Cl)c1 (stereo unspecified) | -22.8% | -2.8% | 0.8% | 8.1% | -5.2%
Cn1c(-n2cccc2)c(-c2c(-c3ccccc3)[nH]c3c2c(=O)n(C)c(=O)n3C)c(=O)n(C)c1=O | 25119µM*[quencher] | -12.3% | -2.9% | -11.0% | -10.9%
Cc1ccc(NC(=O)NCC2CCN(Cc3cccc(Cl)c3)CC2)c(Cl)c1 | 0.9% | -14.5% | 0.7% | -7.2% | -4.5%
CC(C)C[C@H](N)C(=O)N[C@H](C(=O)N[C@H](C(=O)N[C@@H](Cc1ccc(O)cc1)C(=O)N1CCC[C@H]1C(=O)N[C@@H](Cc1c[nH]c2ccccc12)C(=O)N[C@H](C(=O)N[C@@H](CCC(N)=O)C(=O)N[C@@H](CCCN=C(N)N)C(=O)O)[C@@H](C)O)C(C)C)C(C)C | -1.6% | -6.0% | -3.1% | 4.6% | 0.1%
COC(=O)c1cc(N=Nc2sc(N)nc2C)cc(C(=O)OC)c1 | -12.1% | ? | 8.8% | -4.9% | 15.8µM*
Cc1cc(Nc2cccc(C(F)(F)F)c2)nc2ccc(NC(=O)c3cncc(Br)c3)cc12 | 3.1% | 5.01µM*[quencher] | -7.5% | 12.4% | ?
Cc1cccc(-n2c(C)cc(C=C3C(=O)c4ccccc4C3=O)c2C)c1 | -0.7% | -29.2% | -2.2% | 13.9% | ?
Cn1c(=O)c2c(nc(N/N=C/c3ccc(OC(=O)c4ccco4)cc3)n2Cc2ccccc2)n(C)c1=O | -5.2% | 11.2µM*[quencher] | 10.3% | -0.2% | ?
CC(C)(C)OC(=O)CNC(=O)c1[nH]cnc1C(=O)Nc1ccc(CNC(=O)OC(C)(C)C)cc1 | -2.5% | ? | ? | -4.9% | 14.5%
O=C(c1ccc(N2CCCCC2)c([N+](=O)[O-])c1)N1CCOCC1 | -0.7% | -0.8% | -5.6% | -4.6% | -7.6%
COc1ccc2oc(=O)c(-c3nc(C)cs3)cc2c1 | -1.0% | -14.6% | -12.5% | 1.9% | ?
COc1ccc(-c2ccc(C3C(C#N)=C(N)Oc4n[nH]c(C)c43)o2)cc1 (stereo unspecified) | -10.6% | ? | -1.0% | 4.9% | 4.47µM*
O=C(O)CCn1c(SCc2cccc3ccccc23)nc2ccccc21 | -3.7% | -10.0% | -2.8% | -9.7% | -18.7%
CN(C)c1ccc(/C=N/n2ncc3ccccc32)cc1 | -8.5% | ? | 14.3% | 6.2% | 3.98µM*
O=c1cc(N=Nc2ccc(Cl)cc2)[nH]c(=O)[nH]1 | -0.9% | ? | ? | -7.4% | 11.2µM*
Cc1ccccc1C(=O)OCc1cc(=O)n2nc(C3CCCCC3)sc2n1 | -3.2% | -9.6% | -13.9% | 0.2% | ?
CCOc1cccc(CNCCCSc2nnnn2C)c1 | ? | 3.0% | 5.1% | -3.1% | 3.0%
O=C(Cc1ccccc1Nc1c(Cl)cccc1Cl)OCO/N=[N+](\[O-])N1CCCC1 | 0.0% | / | / | 0.1% | /
CCc1ccccc1NS(=O)(=O)c1ccc2[nH]cc(C(=O)NCC3CCCO3)c(=O)c2c1 (stereo unspecified) | -4.0% | ? | ? | -3.9% | -4.5%
O=C(O)c1ccc(N/N=C/c2cn(Cc3ccccc3F)c3ccccc23)cc1 | -10.0% | ? | -0.3% | -4.2% | 14.1µM*
CCCCn1cnc2cc(NCc3ccccc3Cl)ccc21 | 0.0631µM*[quencher] | ? | 5.6% | -23.4%[53 µM] | ?

Compound activity: PubChem, National Center for Advancing Translational Sciences (NCATS)
